Screening data (PubChem)
TDP1 cell CPT: DT40-hTDP1 cell growth loss with CPT; Potency, µM (series often up to 46.2 µM), most hits filed as inhibitors; chicken DT40 Tdp1-/-;hTDP1 cells + 20 nM CPT, ATP luminescence, 48 h; AID 686979; 12% of 420,000 active; note: nearly all actives have a fitted effect of over 55% in size
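Chicken DT40 Tdp1-/- cells complemented with human TDP1, 400 cells/well, exposed to compounds plus 20 nM camptothecin for at least 48 h at 37 C; viability read as ATP content by CellTiter-Glo luminescence.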
HT1080-NT tox: kills 2HG-producing HT-1080-NT fibrosarcoma cells; HT-1080-NT fibrosarcoma viability, CellTiter-Glo ATP luminescence, 48 h; Potency, µM (highest dose often 46.1 µM), most hits filed as cytotoxic; 1.6% of 360,000 active; AID 686970;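 note: NT is the 2HG producing partner of a matched IDH1 knockdown line; nearly all actives have a fitted effect of over 55% in size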
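A 48-hour cytotoxicity screen used HT-1080-NT cells plated 2 hours before compound delivery. ATP-based CellTiter-Glo luminescence measured viability, normalized to DMSO and no-cell controls.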
TDP1 cell noCPT: qHTS for Inhibitors of human tyrosyl-DNA phosphodiesterase 1 (TDP1): qHTS in cells in absence of CPT | DT40 Tdp1-/- hTDP1 cells, no CPT, ATP luminescence, 48 h | Potency, µM (titrated, usually from 46.2 µM), actives largely listed as inhibitors | 15% of 420,000 active | AID 686978, 2013; note: nearly all actives have a fitted effect of over 55% in size
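Growth of hTDP1-complemented DT40 Tdp1-knockout cells is measured by ATP luminescence after at least 48 hr compound exposure at 37 °C, with DMSO substituting for the 20 nM CPT used in the parallel screen.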
KB-3-1 cytotox: kills parental KB-3-1 adenocarcinoma cells; KB-3-1 viability, CellTiter-Glo ATP luminescence, 72 h; Potency, µM (highest dose often 46.1 µM), actives largely listed as cytotoxic; 1.4% of 400,000 active; AID 1347075; note: nearly all actives have a fitted effect of over 60% in size
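Cells are dispensed, compounds pinned in, plates held at 37 °C for 72 h, then CellTiter-Glo is added and luminescence read after 10 minutes. Cell line: parental KB-3-1 in phenol-red-free DMEM, 10% FBS.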
HT1080 IDH1KD tx: toxicity to HT-1080 IDH1 knockdown cells (counter line); Potency, µM (doses to about 46.1 µM), actives largely listed as cytotoxic; AID 686971; HT-1080 IDH1 knockdown viability, ATP luminescence, 48 h; 2% of 360,000 active
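Using the IDH1-knockdown HT-1080 line run in the same batch and compound series as the NT line, viability after 48 h at 37 °C was determined by CellTiter-Glo luminescence and expressed as % activity.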
KB-V1 MDR tox: kills drug-selected multidrug resistant KB-V1 cells; KB-V1 MDR cells viability, CellTiter-Glo, 72 h; Potency, µM (highest dose often 46.1 µM), actives largely listed as cytotoxic; 3.4% of 400,000 active; AID 1347076; note: nearly all actives have a fitted effect of over 60% in size
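In this primary screen, KB-V1 cells overexpressing P-gp are incubated with library compounds (lowest to highest concentration) for 72 h at 37 degrees C before a luminescent ATP viability read.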
Numbers stand for hits; 0 = inactive; ? = inconclusive; - = no result shown; ! = a repeat was not active; [ ] = another dose, or the depositor's remark. This is a sample that favours compounds with a hit; in the whole collection about 19% have one here. Calls come from the whole dose curve; as a rule, active = well fitted curve in the direction sought with a large enough effect; inconclusive = small, poorly fitted or top-dose-only effect, or another doubt; inactive = no such curve, though single readings can be large; an effect the other way counts as inactive or inconclusive.

SMILES	TDP1 cell CPT	HT1080-NT tox	TDP1 cell noCPT	KB-3-1 cytotox	HT1080 IDH1KD tx	KB-V1 MDR tox
Cc1ccc(-n2c(-c3cccc(C)c3)n[nH]c2=S)cc1	0	?	?	0	10µM	0
CCCN1C2CCCC1CC(NC(=S)Nc1cccc(C)c1C)C2 (configuration not stated)	0	0	?	0	0	0
O=S(=O)(c1ccc(-c2csc(Nc3ccc(F)cc3)n2)cc1)N1CCCC1	12µM	?	12µM	0	?	0
CCCN1C(=O)C(O)(c2c(C)[nH]c3ccccc23)c2ccccc21 (configuration not stated)	5.2µM	0	5.2µM	0	0	0
COc1ccccc1CCn1cnc(C)c1CC(C)C	12µM	?	6.5µM	?	?	0
CN(C)c1ccc(N/C=C/C(=O)c2ccco2)cc1	21µM	0	?	0	?	0
O=C(CCN1C(=O)c2ccccc2S1(=O)=O)Nc1ccc(C(=O)O)cc1	0	0	0	0	0	0
CC(=O)c1ccc(N2CCN(C(=O)c3nn(C)c4c3CS(=O)(=O)c3ccccc3-4)CC2)cc1	?	0	?	0	0	0
CC(C)Cc1nc2cc(NS(=O)(=O)N(C)C)cc(C(=O)N3CC4(C)CC3CC(C)(C)C4)c2n1C (configuration not stated)	0[9.04 µM]	-	?	-	-	-
COc1cc(O)c(C(CC(=O)N2CCC(C)CC2)c2ccc(OC)c(OC)c2)c(OC)c1 (configuration not stated)	-	-	-	0	-	0
Cc1cccc(C(=O)NCC(c2ccco2)N2CCc3ccccc32)c1 (configuration not stated)	?	0	14.6µM	0	0	0
CCOc1ccc(C2C(C#N)=C(N)N(N(C)C)C3=C2C(=O)CC(C)(C)C3)cc1 (configuration not stated)	0	0	0	0	0	0
COc1cccc(-c2nc(N3CCCC3)c3ccccc3n2)c1O	18µM	0	12µM	0	0	0
COc1ccc(C(=O)NNc2ccccc2)cc1	0	?	0	0	0	0
O=C(O)CC/C(=N/Nc1ccc([N+](=O)[O-])cc1)C(=O)O	0	1.64µM	0	0	5.8µM	0
O=C(NC1(C(F)(F)F)NC(=O)N(CCc2ccccc2)C1=O)c1ccccc1F (configuration not stated)	0	-	0	0	-	0
CC(=O)Nc1cccc(-c2ccnc3c2CC(C)(C(=O)Nc2ccc4c(c2)OCO4)O3)c1 (configuration not stated)	0.651µM	?	0.651µM	2.31µM	?	8.2µM
Cc1cc(NC(=O)CSc2nc(-c3ccc(Cl)cc3)cs2)no1	0	?	0	0	?	0
COc1ccc(CCNC(=O)CCc2c(C)nc3c(c(C)nn3-c3ccc(C)cc3)c2C)c(OC)c1	?	-	?	0	-	0
O=C(Cc1ccc(F)cc1)Nc1cc(S(=O)(=O)N2CCOCC2)ccc1N1CCCCC1	?	0	23µM	0	0	0
COc1ccc(/C=N/NC(=O)CCn2nc(C)cc2C)cc1O	0	0	0	0	0	0
CCOc1ccc(NC(=O)CN2C(=O)COc3ccc(Cl)cc32)cc1	?	0	0	0	0	0
CN1CCN(C(=O)c2cnn3c(C(F)(F)F)cc(-c4cccs4)nc23)CC1	0	0	0	0	0	0
COc1ccc2c(c1)-c1nc(NC(=O)c3cc(Cl)ccc3OC)sc1CC2	8.2µM	-	?	-	-	-
COc1ccc(N2C(=O)CC(Sc3nnc(-c4ccccc4F)n3C)C2=O)cc1 (configuration not stated)	4.1µM	0	5.2µM	0	0	0
SMILES	TDP1 cell CPT	HT1080-NT tox	TDP1 cell noCPT	KB-3-1 cytotox	HT1080 IDH1KD tx	KB-V1 MDR tox
COc1ccc(CNC(=O)CS(=O)(=O)c2cccc3nsnc23)cc1	0	-	0	0	-	0
CC1CCN(C(=O)CN2CCSc3ccc(S(=O)(=O)N(C)C)cc32)CC1	-	-	-	0	-	?
CCOc1ccc2nc(N3CCCC(C(=O)Nc4ccc(CC)cc4)C3)sc2c1 (configuration not stated)	16µM	-	10µM	0	-	0
CCOC(=O)C(=CNc1cc(C)ccc1-n1cccc1)C(=O)OCC	18µM	0	16µM	0	0	0
Brc1cccc(-c2n[nH]c(-c3ccccc3)n2)c1	?	0	23µM	0	0	0
CC(C)/C=C/C(=O)N1CCC(N2CCC(C(=O)N3CCOCC3)CC2)CC1	0	0	0	0	0	0
Cc1nc(SC(C(N)=O)c2ccccc2)c(C#N)c(C)c1C (configuration not stated)	0	0	?	0	0	0
Nc1nc(N)nc(-c2cccc(Br)c2)n1	0	0	?	0	0	0
CCn1c(SCC(=O)NC2CCCC2)nnc1C(C)C	0	0	0	0	0	0
CCC(C)[C@H](NC(=O)[C@@H]1Cc2c([nH]c3ccccc23)C2c3ccccc3C(=O)N21)C(=O)NCC1CCCO1 (some centres not stated)	?	0	16.4µM	0	0	0
Cc1ccc(NC(=O)COc2ccc(-c3nnco3)cc2)cc1S(=O)(=O)N1CCOCC1	?	0	13µM	?	0	0
Cn1c(=O)n(-c2ccc3c(c2)OCO3)c2nc(-c3ccc(Cl)cc3)nc(C(N)=O)c21	0	-	?	0	-	0
O=C(Nc1ccc(Br)cc1F)N1CCC2(CC1)Oc1ccccc1C(=O)N2Cc1ccccc1F	?	-	16µM	-	-	-
C[C@@H]1CCCCO[C@H](CN(C)C(=O)NC2CCCCC2)[C@@H](C)CN([C@H](C)CO)C(=O)c2cc(NC(=O)c3ccccc3)ccc2O1	?	0	21µM	0	0	0
CN(CC(=O)Nc1c(Cl)cccc1Cl)C(=O)c1ccccc1-c1nc2ccccc2s1	0	0	?	0	0	8.2µM
CCOc1ccc(NC(=O)C2CCCN(c3nn4cc(-c5ccc(OC)cc5)nc4s3)C2)cc1 (configuration not stated)	?	-	10µM	0	-	0
COc1cc(Cl)cc(CN2CCC(CCC(=O)NC3CC3)CC2)c1OC	0	0	0	0	0	0
Cc1cc(C)cc(OCC(=O)OC/C(O)=C(\C#N)c2nc3ccccc3[nH]2)c1	?	0	21µM	?	0	0
S=c1[nH]nc(-c2ccccc2)n1/N=C/C=C/c1ccco1	?	0	?	0	0	0
CN(C)c1ccc(C=O)c(Cl)c1	0	-	0	0	-	0
CC(=O)N1CCc2cc(Br)cc(S(=O)(=O)N3CCC(C(=O)Nc4cccc(C)c4C)CC3)c21	0	-	0	?	-	0
COc1cc2ccccc2cc1C(=O)N1CC(C)CC(C)C1 (configuration not stated)	?	0	?	?	0	0
